From PubChem BioAssay
For some assays here: Entries with a potency or affinity are not part of this list. Activity calls are given as the source filed them. No rule for the calls is given here.

biological target: Plasmodium falciparum protein kinase 6 (PK6, PF3D7_1337100) (UniProt Q8IDW1); test: PfPK6 kinase inhibitors, biochemical, TCAMS library (AID 1159586); details: recombinant PfPK6, Kinase-Glo ATP depletion luminescence
Sequence (Q8IDW1 1-305): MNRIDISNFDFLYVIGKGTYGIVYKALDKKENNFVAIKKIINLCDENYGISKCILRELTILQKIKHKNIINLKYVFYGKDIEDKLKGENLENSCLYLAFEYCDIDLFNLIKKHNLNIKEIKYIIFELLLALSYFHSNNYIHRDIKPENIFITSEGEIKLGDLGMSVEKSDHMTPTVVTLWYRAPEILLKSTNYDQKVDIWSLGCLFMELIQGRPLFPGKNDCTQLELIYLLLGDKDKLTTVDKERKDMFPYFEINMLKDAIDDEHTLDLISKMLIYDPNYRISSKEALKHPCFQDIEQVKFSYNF

outcome, inactive:
COCCNCc1cccc(-c2ccc(CNC3CCN(Cc4ccccc4)CC3)cc2)c1, CCC(C)C#Cc1c(C)nc(N)nc1N (stereo not given), Cc1cc(NC(=O)NCCN2CCC(NS(=O)(=O)c3ccccc3Cl)C2)c2ccccc2n1 (stereo not given), O=C(CCc1ccccc1)NC(c1ccc(Cl)cc1)c1ccc2cccnc2c1O (stereo not given), Fc1ccc2nc(-c3ccc(-c4cccc(CN5CCCCC5)c4)cc3)[nH]c2c1, O=C(Nc1ccc(-c2nc3ccccc3[nH]2)cc1)C1CCCN(C2CCC2)C1 (stereo not given), NC(=O)C1CCN(Cc2ccc(-c3ccc(-c4nc5ccc(C(F)(F)F)cc5[nH]4)cc3)cc2)CC1, COc1ccc(-c2cccc(NC(=O)c3ccc(Cl)cc3)c2)cc1CNC(C)C, COc1ccc(CNC2CCN(C)CC2)cc1-c1ccc(S(=O)(=O)NCCc2ccccn2)c(F)c1, Cc1cnc(NCCc2ccc(F)cc2)nc1N[C@@H](CC(C)C)C(=O)Nc1ccccc1, Oc1ccc(Br)cc1-c1nc2ccc(Cl)cc2nc1-c1cc(Br)ccc1O, COc1ccc(CNC2CCN(C)CC2)cc1-c1cccc(S(=O)(=O)NCc2ccccc2)c1, CC[C@H](C)CNC(=O)c1ccnc(-c2ccc(CNCCCc3ccccc3)cc2)c1, CS(=O)(=O)c1ccc2nc(-c3cc(-c4ccc(OCCN5CCOCC5)cc4)cnc3N)[nH]c2c1, Cc1ccc2[nH]c3ccccc3c(=O)c2c1, Cc1ccc(-c2nnc3c4ccccc4c(C)nn23)cc1S(=O)(=O)N1CCN(CCO)CC1, Cc1cc(N2CCN(C3CCCCC3)CC2)nc2cccc(O)c12, CC(C)C[C@H](NC(=O)[C@H](Cc1ccccc1)NC(=O)CCN1C(=O)COc2ccc(C(=O)O)cc21)C(=O)NC(CC1CCCCC1)C(O)CC(=O)NCCCn1ccnc1 (stereo not given in full), COc1c(C2=CCN(CCCCNC(=O)c3ccc(-c4ccc(C#N)cc4)cc3)CC2)c(C)cc2c1C(C)(C)CCC2(C)C, Cc1cc(N2CCC(NS(=O)(=O)c3ccccc3)CC2)nc(Nc2cccc(C#N)c2)n1, O=C(Nc1ccc(Cl)cn1)c1sc2ccccc2c1O, Cc1ccc(NC(=O)NC2CCN(CCC(NC(=O)Cc3ccccc3)c3ccc(Cl)c(Cl)c3)CC2)cc1 (stereo not given), Cc1cc(N)c2cc(NC(=O)c3cccc4ccccc34)ccc2n1, Cc1cc(NCCCN2CCCC2=O)n2c(nc3ccccc32)c1C#N, COc1ccc(F)cc1-c1cccc(CNC2CCN(CC3Cn4c(=O)ccc5ccc(F)c3c54)CC2)c1 (stereo not given), NC(=O)C1CCN(Cc2cccc(-c3cccc(-c4nc5ccc(C(F)(F)F)cc5[nH]4)c3)c2)CC1, O=C(/C=C/c1ccc(F)cc1)NC1CCC(CCN2CCc3ccc(-n4cccn4)cc3CC2)CC1 (stereo not given), Cc1cccc2[nH]c(-c3cccc(-c4ccc(C(=O)N5CCCCC5C(C)O)cc4)c3)nc12 (stereo not given), COc1ccc(N2CCN(CCCN3CCN(C(=O)c4ccc(/C=C/c5ccc(Cl)c(Cl)c5)cc4)CC3)CC2)c(OC)c1, C[C@@H](Oc1cc(-n2cnc3ccc(NC(=O)CCN4CCCCC4)cc32)sc1C(N)=O)c1ccccc1Cl, Cc1ccc(CCC(C)NCC(O)c2cccc(C(F)(F)F)c2)cc1 (stereo not given), O=C(NCc1cccc(C(F)(F)F)c1)C(c1cc2ccccc2o1)N1CCN(C(c2ccccc2)c2ccccc2)CC1 (stereo not given), COc1ccc(Cl)cc1N1CCN(CCCNC(=O)c2ccc(-c3nc4ccc(C(F)(F)F)cc4[nH]3)c(C)c2)CC1, CCCCOC(=O)C1=C(C)NC2=C(C(=O)CCC2)C1c1ccc(OC)c(Br)c1 (stereo not given), Cc1cccc(-c2ccc3c(c2)CC(NCc2cccc(-n4ccnc4)c2)C3)c1 (stereo not given), CNC(=O)c1ccccc1Nc1nc(Nc2cccnc2)ncc1C, CC(C)(C)S[C@H]1S[C@H](SC(C)(C)C)[C@@H](OC(=O)c2ccccc2)C(OC(=O)c2ccccc2)[C@H]1OC(=O)c1ccccc1 (stereo not given in full), CSC1=NC(=Nc2ccccc2C)C2(CCC(C(C)(C)C)CC2)N1c1ccccc1Cl (stereo not given), O=C(Nc1ccc(F)cc1)c1cnc(N2CCN(c3ccncc3)CC2)c(Cl)c1, CC1Cc2ccccc2N1CC(=O)Nc1cc(C(F)(F)F)ccc1-n1cncn1 (stereo not given)

biological target: Protein kinase 7 (PK7), Plasmodium falciparum 3D7 (PF3D7_0213400) (UniProt Q7YTF7); test: inhibition of Plasmodium PK7 catalytic activity – biochemical, TCAMS antimalarial set, Kinase-Glo luminescence (AID 1159587); details: recombinant PfPK7, Kinase-Glo ATP depletion luminescence
Sequence (Q7YTF7 1-343): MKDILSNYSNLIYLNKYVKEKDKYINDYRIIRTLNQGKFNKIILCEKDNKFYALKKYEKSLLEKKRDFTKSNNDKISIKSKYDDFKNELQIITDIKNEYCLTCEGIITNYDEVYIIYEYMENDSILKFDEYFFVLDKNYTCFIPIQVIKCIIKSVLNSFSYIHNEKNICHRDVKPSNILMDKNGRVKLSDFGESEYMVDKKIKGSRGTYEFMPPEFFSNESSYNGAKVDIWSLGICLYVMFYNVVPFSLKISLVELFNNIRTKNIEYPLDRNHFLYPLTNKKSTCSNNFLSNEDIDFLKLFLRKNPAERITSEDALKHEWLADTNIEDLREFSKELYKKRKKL

outcome, inactive:
COCCNCc1cccc(-c2ccc(CNC3CCN(Cc4ccccc4)CC3)cc2)c1, CCC(C)C#Cc1c(C)nc(N)nc1N (stereo not given), Cc1cc(NC(=O)NCCN2CCC(NS(=O)(=O)c3ccccc3Cl)C2)c2ccccc2n1 (stereo not given), O=C(CCc1ccccc1)NC(c1ccc(Cl)cc1)c1ccc2cccnc2c1O (stereo not given), Fc1ccc2nc(-c3ccc(-c4cccc(CN5CCCCC5)c4)cc3)[nH]c2c1, O=C(Nc1ccc(-c2nc3ccccc3[nH]2)cc1)C1CCCN(C2CCC2)C1 (stereo not given), NC(=O)C1CCN(Cc2ccc(-c3ccc(-c4nc5ccc(C(F)(F)F)cc5[nH]4)cc3)cc2)CC1, COc1ccc(-c2cccc(NC(=O)c3ccc(Cl)cc3)c2)cc1CNC(C)C, COc1ccc(CNC2CCN(C)CC2)cc1-c1ccc(S(=O)(=O)NCCc2ccccn2)c(F)c1, Cc1cnc(NCCc2ccc(F)cc2)nc1N[C@@H](CC(C)C)C(=O)Nc1ccccc1, Oc1ccc(Br)cc1-c1nc2ccc(Cl)cc2nc1-c1cc(Br)ccc1O, COc1ccc(CNC2CCN(C)CC2)cc1-c1cccc(S(=O)(=O)NCc2ccccc2)c1, CC[C@H](C)CNC(=O)c1ccnc(-c2ccc(CNCCCc3ccccc3)cc2)c1, CS(=O)(=O)c1ccc2nc(-c3cc(-c4ccc(OCCN5CCOCC5)cc4)cnc3N)[nH]c2c1, Cc1ccc2[nH]c3ccccc3c(=O)c2c1, Cc1ccc(-c2nnc3c4ccccc4c(C)nn23)cc1S(=O)(=O)N1CCN(CCO)CC1, Cc1cc(N2CCN(C3CCCCC3)CC2)nc2cccc(O)c12, CC(C)C[C@H](NC(=O)[C@H](Cc1ccccc1)NC(=O)CCN1C(=O)COc2ccc(C(=O)O)cc21)C(=O)NC(CC1CCCCC1)C(O)CC(=O)NCCCn1ccnc1 (stereo not given in full), COc1c(C2=CCN(CCCCNC(=O)c3ccc(-c4ccc(C#N)cc4)cc3)CC2)c(C)cc2c1C(C)(C)CCC2(C)C, Cc1cc(N2CCC(NS(=O)(=O)c3ccccc3)CC2)nc(Nc2cccc(C#N)c2)n1, O=C(Nc1ccc(Cl)cn1)c1sc2ccccc2c1O, Cc1ccc(NC(=O)NC2CCN(CCC(NC(=O)Cc3ccccc3)c3ccc(Cl)c(Cl)c3)CC2)cc1 (stereo not given), Cc1cc(N)c2cc(NC(=O)c3cccc4ccccc34)ccc2n1, Cc1cc(NCCCN2CCCC2=O)n2c(nc3ccccc32)c1C#N, COc1ccc(F)cc1-c1cccc(CNC2CCN(CC3Cn4c(=O)ccc5ccc(F)c3c54)CC2)c1 (stereo not given), NC(=O)C1CCN(Cc2cccc(-c3cccc(-c4nc5ccc(C(F)(F)F)cc5[nH]4)c3)c2)CC1, O=C(/C=C/c1ccc(F)cc1)NC1CCC(CCN2CCc3ccc(-n4cccn4)cc3CC2)CC1 (stereo not given), Cc1cccc2[nH]c(-c3cccc(-c4ccc(C(=O)N5CCCCC5C(C)O)cc4)c3)nc12 (stereo not given), COc1ccc(N2CCN(CCCN3CCN(C(=O)c4ccc(/C=C/c5ccc(Cl)c(Cl)c5)cc4)CC3)CC2)c(OC)c1, C[C@@H](Oc1cc(-n2cnc3ccc(NC(=O)CCN4CCCCC4)cc32)sc1C(N)=O)c1ccccc1Cl, Cc1ccc(CCC(C)NCC(O)c2cccc(C(F)(F)F)c2)cc1 (stereo not given), O=C(NCc1cccc(C(F)(F)F)c1)C(c1cc2ccccc2o1)N1CCN(C(c2ccccc2)c2ccccc2)CC1 (stereo not given), COc1ccc(Cl)cc1N1CCN(CCCNC(=O)c2ccc(-c3nc4ccc(C(F)(F)F)cc4[nH]3)c(C)c2)CC1, CCCCOC(=O)C1=C(C)NC2=C(C(=O)CCC2)C1c1ccc(OC)c(Br)c1 (stereo not given), Cc1cccc(-c2ccc3c(c2)CC(NCc2cccc(-n4ccnc4)c2)C3)c1 (stereo not given), CNC(=O)c1ccccc1Nc1nc(Nc2cccnc2)ncc1C, CC(C)(C)S[C@H]1S[C@H](SC(C)(C)C)[C@@H](OC(=O)c2ccccc2)C(OC(=O)c2ccccc2)[C@H]1OC(=O)c1ccccc1 (stereo not given in full), CSC1=NC(=Nc2ccccc2C)C2(CCC(C(C)(C)C)CC2)N1c1ccccc1Cl (stereo not given), O=C(Nc1ccc(F)cc1)c1cnc(N2CCN(c3ccncc3)CC2)c(Cl)c1, CC1Cc2ccccc2N1CC(=O)Nc1cc(C(F)(F)F)ccc1-n1cncn1 (stereo not given)
